In PubChem BioAssay AID743193 (National Center for Advancing Translational Sciences (NCATS), 2013):
Results filed as inconclusive are left out. Activity calls are given as the source filed them. The call rests on the fitted dose curve; in most records, active means well fitted curve in the direction sought with a large enough effect; inconclusive means small, poorly fitted or top-dose-only effect, or another doubt; inactive means no such curve, though single readings can be large or run the other way.

What follows are compounds tested against Glyceraldehyde-3-phosphate dehydrogenase (Oryctolagus cuniculus) (UniProt P46406) (assay: Extended Characterization of HPGD Inhibitors: Counterscreen Against rGAPDH). Settings: rabbit GAPDH/diaphorase coupled resazurin fluorescence; series mostly up to 57.1 µM.
Chain of Glyceraldehyde-3-phosphate dehydrogenase (Oryctolagus cuniculus) (P46406 whole entry, looked up): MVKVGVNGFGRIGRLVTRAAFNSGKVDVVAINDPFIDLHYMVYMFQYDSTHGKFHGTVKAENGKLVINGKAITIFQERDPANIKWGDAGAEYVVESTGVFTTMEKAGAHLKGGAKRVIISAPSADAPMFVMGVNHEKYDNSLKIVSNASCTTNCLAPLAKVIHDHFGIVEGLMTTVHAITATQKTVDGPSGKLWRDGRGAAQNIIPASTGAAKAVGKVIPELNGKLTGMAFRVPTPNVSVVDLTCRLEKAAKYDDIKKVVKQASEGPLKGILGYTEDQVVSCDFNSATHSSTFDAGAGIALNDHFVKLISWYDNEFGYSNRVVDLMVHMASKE
Description: The central role of HPGD is to inactivate prostaglandins such as prostaglandin E2 (PGE2) or prostaglandin D2 (PGD2). These prostaglandins are involved in a number of processes, including inflammation, differentiation, and cellular signaling, which makes HPGD an important target for pharmacological intervention. The counterscreen for non-specific dehydrogenase activity was conducted using a rabbit glyceraldehyde-3-phosphate dehydrogenase (rGAPDH; Sigma Aldrich, St. Louis, MO) coupled assay system. In this assay, the rGAPDH-catalyzed conversion of NAD+ to NADH is coupled downstream to an additional enzyme, diaphorase (Sigma Aldrich, St. Louis, MO), which reduces the non-fluorescent molecule, resazurin, to a red fluorescent product, resorufin, in an NADH-dependent fashion. Thus, rGAPDH activity leads to an increase in fluorescence at 598 nm, and inhibitors of the reaction lead to a decrease in resorufin production and a subsequent decrease in fluorescence. The change in fluorescence between 0 and 30 minutes was measured, and data were normalized to control columns representing maximum signal (all components) and background (no rGAPDH). The buffer consisted of 100mM triethanolamine, pH 7.6, 5mM MgCl2 and 0.01% Tween-20, and the assay was run in black, solid-bottom, non-tissue culture-treated Greiner plates. NIH Chemical Genomics Center [NCGC] NIH Molecular Libraries Probe Centers Network [MLPCN] MLPCN Grant: MH084681 Assay Submitter (PI): Structural Genomics Consortium
3 uL of substrate buffer (final conc: 2 mM G3P, 1 mM NAD+, 0.1 mM resazurin, 0.1 mg/mL diaphorase) are added to the 1536-well plate before 23 nL of compound library is pinned into the well. Then, 1 uL of rGAPDH or 0x control (final conc: 2 nM and buffer only, resp.) are added and plate is immediate read for fluorescence on the ViewLux; ex 525, em 598, 1 second exposure, Bodipy Mirror), incubated for 30 at RT before a final read on the ViewLux with the same settings.

SMILES | outcome
Cc1cc(-c2nnc3n2CCCCC3)c(C)n1-c1ccc(Cl)c(Cl)c1 | inactive
Cc1cccc(-n2cnc3cc(C(=O)N4CCCC(C)(C)C4)ccc32)c1 | inactive
Cc1cc(-c2nnc3n2CCCCC3)c(C)n1-c1cccc(C(F)(F)F)c1 | inactive
O=C(c1ccc2c(c1)ncn2-c1cccc(Cl)c1)N1CCCCC1 | inactive
Cc1ccc(-n2c(C)cc(-c3nnc4n3CCCCC4)c2C)cc1 | inactive
O=C(c1ccc2c(c1)ncn2-c1cccc(C(F)(F)F)c1)N1CCCCC1 | inactive
COc1ccc(-n2cnc3cc(C(=O)N4CCCCC4)ccc32)cc1 | inactive
Cc1cc(-c2nnc3n2CCCCC3)c(C)n1-c1cccc(Cl)c1 | inactive
Cc1cccc(-n2cnc3cc(C(=O)N4CCCC(C(F)(F)F)C4)ccc32)c1 (centres undefined) | inactive
